From PubChem
This is one part of a sample in which hits are shown more often than they occur.
HT1080-NT tox: qHTS for induction of synthetic lethality in tumor cells producing 2HG: qHTS for the HT-1080-NT fibrosarcoma cell line; Potency, µM (series often up to 46.1 µM), inactives show at the highest dose activity, negative = less viability, usual class: cytotoxic; 360,000 compounds, 1.6% hits; HT-1080-NT fibrosarcoma viability, CellTiter-Glo ATP luminescence, 48 h;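 further: NT is the 2HG producing partner of a matched IDH1 knockdown line; potency means the concentration at half of the fitted maximal effect; 0% = DMSO-treated cells and -100% = media-only wells without cells; nearly all actives have a fitted effect of over 55% in size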
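Read-out is CellTiter-Glo luminescence after 10 minutes at room temperature, following 48 hours' compound treatment of HT-1080-NT cells (750 cells/well, RPMI, 5% FBS, 37 degrees C).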
12-LOX inh: Primary qHTS assay for inhibitors of human arachidonate 12S-lipoxygenase (ALOX12): Round 2 | Polyunsaturated fatty acid lipoxygenase ALOX12 (Homo sapiens), P18054 | 580,000 compounds, 1.1% hits | AID 1671190, 2021 | Potency, µM (highest dose often 108 µM), for the others: top-dose activity change, negative = inhibition, most hits filed as inhibitors | purified 12hLO, xylenol orange hydroperoxide absorbance; further: potency means the concentration at half of the fitted maximal effect
Target sequence (P18054 whole entry, looked up): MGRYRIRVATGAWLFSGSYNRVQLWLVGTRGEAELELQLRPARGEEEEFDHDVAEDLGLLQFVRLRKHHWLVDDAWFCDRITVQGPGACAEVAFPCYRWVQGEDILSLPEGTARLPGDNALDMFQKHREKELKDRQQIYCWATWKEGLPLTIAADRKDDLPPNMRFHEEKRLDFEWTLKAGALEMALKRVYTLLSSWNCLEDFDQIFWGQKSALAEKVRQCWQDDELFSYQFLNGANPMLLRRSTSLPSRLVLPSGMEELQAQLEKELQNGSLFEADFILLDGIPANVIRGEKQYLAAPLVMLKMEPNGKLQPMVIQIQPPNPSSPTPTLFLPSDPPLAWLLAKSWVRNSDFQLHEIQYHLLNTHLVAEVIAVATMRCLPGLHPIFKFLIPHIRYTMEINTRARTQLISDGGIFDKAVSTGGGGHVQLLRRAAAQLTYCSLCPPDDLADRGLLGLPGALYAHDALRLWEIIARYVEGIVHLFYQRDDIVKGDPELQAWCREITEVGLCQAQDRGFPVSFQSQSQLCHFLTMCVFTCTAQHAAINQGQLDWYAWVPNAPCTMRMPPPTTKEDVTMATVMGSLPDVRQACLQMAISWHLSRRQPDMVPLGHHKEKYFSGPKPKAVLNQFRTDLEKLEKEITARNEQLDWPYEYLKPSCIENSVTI
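Hydroperoxide product was detected by ferrous iron/xylenol orange as the 573 to 405 nm absorbance ratio. Arachidonic acid at 40 uM (final) was turned over for 30 min at room temperature by 150 nM human 12hLO, pH 7.0 Hepes buffer, after 15 min compound preincubation.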
TDP1 cell noCPT: qHTS for Inhibitors of human tyrosyl-DNA phosphodiesterase 1 (TDP1): qHTS in cells in absence of CPT. Potency, µM (doses to about 46.2 µM), for inactives: top-dose activity change, negative = growth inhibition, most hits filed as inhibitors. AID 686978, 2013. DT40 Tdp1-/- hTDP1 cells, no CPT, ATP luminescence, 48 h. 420,000 compounds, 15% hits; further: potency means the concentration at half of the fitted maximal effect; nearly all actives have a fitted effect of over 55% in size
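Growth kinetics read by CellTiter-Glo luminescence after ≥48 hr at 37 °C. Cells: DT40 Tdp1-/- stably carrying human TDP1, 400 per well, compound exposure in the absence of CPT (DMSO vehicle).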
IL1B secr inh: qHTS for Inhibitors of Inflammasome Signaling: IL-1-beta AlphaLISA Primary Screen; activity change, % at 57.5 µM; THP-1 LPS/ATP IL-1B secretion, AlphaLISA, 16 h; hits give low values; AID 743279, 2014; 360,000 compounds, 4.7% hits; in the data active means activity change below about -50%; inconclusive means mostly about -30% to -49%
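Secreted IL-1B measured by AlphaLISA bead assay after 16 h compound exposure of THP-1 cells; compounds (final up to 57.5 uM) added 1 h before LPS (250 ng/mL) and ATP (1.25 mM) stimulation; lower signal means less secretion.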
TDP1 cell CPT: qHTS for Inhibitors of human tyrosyl-DNA phosphodiesterase 1 (TDP1): qHTS in cells in presence of CPT; AID 686979, 2013; Potency, µM (top dose mostly 46.2 µM), inactives show at the highest dose activity change, negative = growth inhibition, usual class: inhibitors; 420,000 compounds, 12% hits; chicken DT40 Tdp1-/-;hTDP1 cells + 20 nM CPT, ATP luminescence, 48 h; further: potency means the concentration at half of the fitted maximal effect; nearly all actives have a fitted effect of over 55% in size
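Chicken DT40 Tdp1-/- cells stably complemented with human TDP1 were seeded at 400 cells/well in medium containing 20 nM camptothecin, exposed to pin-transferred compounds, and grown at 37 °C for at least 48 hr. Viability was read as ATP luminescence.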
HT1080 IDH1KD tx: qHTS for induction of synthetic lethality in tumor cells producing 2HG: qHTS for the HT-1080-IDH1KD cell line. Potency, µM (highest dose often 46.1 µM), for inactives: at the top dose activity, negative = toxicity, hits mostly cytotoxic. 360,000 compounds, 2% hits. HT-1080 IDH1 knockdown viability, ATP luminescence, 48 h;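 further: potency means the concentration at half of the fitted maximal effect; 0% = DMSO wells and -100% = cell-free medium wells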
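Assay cells: HT-1080 with IDH1 knockdown, 750 per well, RPMI/5% FBS. Exposure: 48 h at 37 °C following 2 h pre-incubation. Read: CellTiter-Glo luminescence; fitted concentration-response, curve class assigned.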
* marks the source's active call; other numbers are inactive results; [ ] = dose if it differs, or a comment. Unless noted, the call rests on the fitted dose curve; in most records, active means well fitted curve in the direction sought with a large enough effect; inconclusive means small, poorly fitted or top-dose-only effect, or another doubt; inactive means no such curve, though single readings can be large; an effect the other way counts as inactive or inconclusive. Unless noted, on the % scale 0 is the no-effect control and ±100 the full control effect.

Results for CCOC(=O)CSc1nc2ccc(NC(=O)c3ccc(Cl)cc3)cc2s1 ?
12-LOX inh: -3.7%; TDP1 cell noCPT: inconclusive; TDP1 cell CPT: -27.0%

How did Cc1ccc(CN2CCc3nc(C(=O)Nc4nc(C)cs4)oc3CC2)cc1 do in these assays?
12-LOX inh: 63.0%[176 µM]

What do the screens show for `Cc1cccc(C)c1NC(=O)c1cnn(-c2ccccc2)c1C`?
HT1080-NT tox: 20.1%; 12-LOX inh: 6.3%; TDP1 cell noCPT: -11.8%; IL1B secr inh: -61.6*; TDP1 cell CPT: -18.1%; HT1080 IDH1KD tx: 8.3%

Results for Cc1ccc(C(=O)Nc2cccc(NC(=O)c3ccc(C)c([N+](=O)[O-])c3)n2)cc1[N+](=O)[O-] ?
HT1080-NT tox: 9.3%; 12-LOX inh: inactive; TDP1 cell noCPT: 16.4µM*; IL1B secr inh: 18.0; TDP1 cell CPT: inconclusive; HT1080 IDH1KD tx: 1.9%

What do the screens show for `CCOc1cccc(C(=O)NC2CCCCC2)c1`?
HT1080-NT tox: -6.4%; 12-LOX inh: -7.6%; TDP1 cell noCPT: -10.7%; IL1B secr inh: -0.4; TDP1 cell CPT: -18.7%; HT1080 IDH1KD tx: 3.3%

What do the screens show for `Cc1csc(NC(=O)c2cc([N+](=O)[O-])cc([N+](=O)[O-])c2)n1`?
HT1080-NT tox: 0.6%; 12-LOX inh: -24.9%; TDP1 cell noCPT: 23.1µM*; IL1B secr inh: 11.5; TDP1 cell CPT: inconclusive; HT1080 IDH1KD tx: -3.0%

How did COc1ccc(C(=O)NCCSCc2ccccc2)cc1OC do in these assays?
HT1080-NT tox: 2.9%; 12-LOX inh: -26.4%; TDP1 cell noCPT: -18.9%; IL1B secr inh: 2.1; TDP1 cell CPT: -9.9%; HT1080 IDH1KD tx: -13.1%

Results for O=C1ON=C(c2ccccc2)/C1=C/c1ccc(O)c(O)c1 ?
HT1080-NT tox: -7.0%; 12-LOX inh: inconclusive; TDP1 cell noCPT: inconclusive; IL1B secr inh: 0.3; TDP1 cell CPT: inconclusive; HT1080 IDH1KD tx: -17.9%

How did c1ccc(-c2ccc3ncc(Nc4cccnc4)n3n2)cc1 do in these assays?
12-LOX inh: 57.6%[176 µM]

How did CC1=NN(C(=O)c2ccoc2C)C(O)(C(F)(F)F)C1 (configuration not stated) do in these assays?
HT1080-NT tox: 14.4%; 12-LOX inh: 3.2%; TDP1 cell noCPT: 2.31µM*; IL1B secr inh: -1.8; TDP1 cell CPT: 2.91µM*; HT1080 IDH1KD tx: 3.4%

Results for CN(C)CCn1nnc2c(=O)oc3ccccc3c21 ?
HT1080-NT tox: 15.0%; 12-LOX inh: -12.9%; TDP1 cell noCPT: -15.4%; IL1B secr inh: 2.5; TDP1 cell CPT: -1.3%; HT1080 IDH1KD tx: 6.5%

How did CCOC(=O)c1c(C)[nH]c(C(C)=NNC(=O)c2cccs2)c1C do in these assays?
HT1080-NT tox: -2.2%; 12-LOX inh: -2.7%; TDP1 cell noCPT: 6.51µM*; IL1B secr inh: -7.9; TDP1 cell CPT: 11.6µM*; HT1080 IDH1KD tx: -0.2%

Results for CC(=O)Nc1ccc(S(=O)(=O)N(Cc2cccnc2)Cc2cc3ccccc3[nH]c2=O)cc1 ?
HT1080-NT tox: -10.5%; 12-LOX inh: -2.9%; TDP1 cell noCPT: 18.4µM*; IL1B secr inh: -1.1; TDP1 cell CPT: 16.4µM*; HT1080 IDH1KD tx: 1.0%

How did COc1ccc(CN2C[C@@H](CO)O[C@@H](n3cnc4c(N5CCCC5)ncnc43)C2)cc1 do in these assays?
HT1080-NT tox: -0.7%; 12-LOX inh: -3.2%; TDP1 cell noCPT: inconclusive; IL1B secr inh: 6.1; TDP1 cell CPT: inconclusive; HT1080 IDH1KD tx: -1.9%

Results for N=C(N)SCc1ccc([N+](=O)[O-])cc1 ?
12-LOX inh: -21.4%

Results for CC(=O)N(C)c1ccc(NC(=O)Cn2cnc3c2c(=O)n(C)c(=O)n3C)cc1 ?
12-LOX inh: 32.4%

Results for O=C(NNc1ccccc1[N+](=O)[O-])Nc1ccc(Cl)c(Cl)c1 ?
HT1080-NT tox: 18.4µM*; 12-LOX inh: inconclusive; TDP1 cell noCPT: inconclusive; IL1B secr inh: -92.8*; TDP1 cell CPT: inconclusive; HT1080 IDH1KD tx: 18.4µM*

How did COc1ccc(-c2nnc(SCC(=O)NC3CCCC3)nc2-c2ccc(OC)c(OC)c2)cc1OC do in these assays?
12-LOX inh: 4.5%; TDP1 cell noCPT: 20.6µM*; TDP1 cell CPT: 18.4µM*

Results for COc1ccc(N=C2SC(CC(=O)Nc3ccccc3)C(=O)N2Cc2ccccn2)cc1 (configuration not stated) ?
HT1080-NT tox: -26.7%; 12-LOX inh: 1.5%; TDP1 cell noCPT: 23.1µM*; IL1B secr inh: -67.0*; TDP1 cell CPT: 29.1µM*; HT1080 IDH1KD tx: -8.2%

Results for CC(C)CCNc1ncnc2c1cnn2Cc1ccccc1Cl ?
HT1080-NT tox: -17.1%; 12-LOX inh: 4.1%; TDP1 cell noCPT: inconclusive; IL1B secr inh: -14.6; TDP1 cell CPT: 29.1µM*; HT1080 IDH1KD tx: -10.0%

How did N#Cc1ccc(-c2ccccc2)nc1SCC(=O)c1cc2ccccc2oc1=O do in these assays?
HT1080-NT tox: inconclusive; 12-LOX inh: 0.0%; TDP1 cell noCPT: inconclusive; IL1B secr inh: 10.2; TDP1 cell CPT: 23.1µM*; HT1080 IDH1KD tx: inconclusive
